# Reference: PubChem BioAssay (NCI)
# Compounds without any hit were thinned out: in the full panel of roughly 83,000, 20% have a hit.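 Negative percent growth values reflect cell death: -40 means 40% of the cells present at the start died, and -100 means all died.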 Values without a mark were called inactive. Active and inactive are the calls of the source. The calls were made as follows: active = growth percent below 10; inactive = the rest.
# Legend:
# Assay in all cases: NCI-60 one-dose screen, 48 h (100 = growth as untreated, 0 = no growth, -100 = all killed)
# NCI-H23 lung = conditions: 10 µM unless noted
# NCI-H226 lung = conditions: 10 µM unless noted
# NCI-H322M lung = conditions: 10 µM unless noted
# NCI-H460 lung = conditions: 10 µM unless noted
# HOP-92 NSCLC = conditions: 10 µM
# NCI-H522 lung = conditions: 10 µM
# A549/ATCC NSCLC = conditions: 10 µM unless noted
# 786-0 renal = conditions: 10 µM unless noted
# DU-145 prostate = conditions: 10 µM unless noted
# K-562 leukemia = conditions: 10 µM unless noted
# MALME-3M melanoma = conditions: 10 µM unless noted
# MDA-MB-231 breast = conditions: 10 µM unless noted
# RXF 393 renal = conditions: 10 µM unless noted
# SF-268 CNS = conditions: 10 µM unless noted
# SF-295 CNS = conditions: 10 µM unless noted
# SF-539 CNS = conditions: 10 µM unless noted
# UACC-257 melanoma = conditions: 10 µM unless noted
# M14 melanoma = conditions: 10 µM unless noted
# COLO 205 colon = conditions: 10 µM unless noted
SMILES,growth (NCI-H23 lung),growth (NCI-H226 lung),growth (NCI-H322M lung) [%],growth (NCI-H460 lung),growth (HOP-92 NSCLC),growth (NCI-H522 lung),growth (A549/ATCC NSCLC),growth (786-0 renal),growth (DU-145 prostate) [%],growth (K-562 leukemia),growth (MALME-3M melanoma),growth (MDA-MB-231 breast),growth (RXF 393 renal),growth (SF-268 CNS),growth (SF-295 CNS),growth (SF-539 CNS),growth (UACC-257 melanoma),growth (M14 melanoma),growth (COLO 205 colon)
Nc1nc2c(c3cnccc13)C(c1cccc(Br)c1)Cc1cnccc1-2 (centres undefined),-0.611% (active),25.5%,31.5,4.41% (active),15.6%,3.33% (active),13.2%,14.1%,11.4,9.88% (active),36.1%,4.34% (active),7.59% (active),20.3%,13.6%,-15.9% (active),55.5%,-12.7% (active),–
COc1nc(OC)nc(-c2cc(C(=O)c3ccc(Br)cc3)n3cc(C)cc(C)c23)n1,48.1%,34.3%,81.8,34.8%,33.9%,57.7%,51.3%,12%,76.3,91.1%,54.1%,49.8%,11.9%,55.4%,48.7%,26.2%,94.8%,90.3%,–
COc1cc2ncnc(-n3ncc4cc(NC(=O)Nc5ccccc5)ccc43)c2cc1OC,3.14% (active),-13.9% (active),30.9,26.8%,-20.3% (active),19.9%,24.1%,28%,10.5,39.1%,-13.8% (active),-8.14% (active),-84.3% (active),21.7%,26.9%,0.968% (active),28.7%,6.8% (active),–
COc1cc(Cn2ccc3c2-c2oncc2CC3)cc(OC)c1,30.1%,67.4%,33.2,7.4% (active),57.5%,29.3%,36%,50.9%,43.7,24.9%,–,44.1%,54.6%,50%,24.2%,19.6%,53.4%,12.7%,26.1%
O=C(/C=C1\C(=O)N(Cc2ccccc2)c2ccccc21)c1ccc(OCCN2CCCCC2)cc1,58.9%,84.6%,92.6,87.7%,10.7%,-44.5% (active),83%,-74.3% (active),47.5,2.2% (active),–,45.9%,0.729% (active),73.9%,85.6%,51.9%,76.8%,37.9%,-34% (active)
Nc1nc2c(c3ncncc13)C(c1cccc(C(F)(F)F)c1)Cc1ncncc1-2 (centres undefined),18.4%,55.6%,39,10%,46%,32.9%,39.8%,28.5%,15.6,16.9%,66.2%,45%,6.31% (active),45.8%,11.9%,-26.6% (active),67.9%,11.4%,–
C=CCN(C)C,102%,97.3%,114,108%,110%,93.7%,100%,106%,119,–,111%,97.7%,111%,106%,103%,109%,106%,107%,121%
O=C1/C(=C\c2cn(-c3nc(N4CCOCC4)nc(N4CCOCC4)n3)c3ccccc23)c2ccccc2N1c1c(Cl)cccc1Cl,79.7%,60.1%,28.2,40.8%,3.38% (active),75.3%,68.4%,29.5%,57.1,80.6%,95.6%,76.9%,-10.8% (active),57.8%,37.6%,63%,80.7%,78.2%,–
C[C@@H](c1ccc2c(c1)[nH]c1ccc(Cl)cc12)c1nc2ccc(Cl)cc2[nH]1,85.6%,101%,85.8,82.4%,99.5%,43.6%,88.3%,75.9%,90.7,52.6%,–,60.1%,101%,80.9%,99.4%,85.7%,98%,100%,116%
COc1ccc(-c2nc(SCC(C)C)nc(Nc3ccc([N+](=O)[O-])cc3)c2C#N)cc1,98.5%,85.3%,86.8,57%,93.3%,92%,61.5%,94.7%,107,93%,98%,94.6%,107%,93.2%,84.3%,99.8%,85.2%,103%,–
COC1=C(OC)C(=O)c2ccccc2C1=O,81.5%,102%,107,97.4%,95%,94.8%,96.9%,120%,112,–,126%,94%,93.2%,–,108%,102%,76.7%,105%,100%
CCOC(=O)c1c(C)oc2ncnc(Nc3ccc(C(=O)NCCc4ccccc4)cc3)c12,81.8%,63.2%,92.9,83%,61.6%,66.9%,56.6%,74.9%,82.1,89%,89.5%,85.7%,71.8%,74.1%,90.4%,58.9%,79.7%,81.3%,–
CCOC(=O)c1cc(C(=O)c2ccc(Br)cc2)n2cc(C)cc(C)c12,95.2%,87.2%,96.7,95.9%,77.9%,77.3%,75.7%,96.3%,100,99%,96.1%,79.8%,64.2%,97.2%,100%,87.3%,87.2%,94.2%,–
Cc1cc2c(-c3nc4ccccc4[nH]3)c(O)c(O)cc2c(O)c1-c1c(C)cc2c(-c3nc4ccccc4[nH]3)c(O)c(O)cc2c1O,-19.5% (active),-18.2% (active),20.2,-53.7% (active),29.1%,-36.8% (active),-25.4% (active),-11.1% (active),16.6,6.02% (active),-6.72% (active),23.3%,-8.07% (active),6.93% (active),-17.5% (active),-24.5% (active),-3.19% (active),-3.53% (active),–
C/C(CCC(=O)O)=N/Nc1ccc([N+](=O)[O-])cc1,87.8%,93.3%,93.5,38%,74.9%,61.2%,54%,45.7%,82.2,22.3%,111%,51.4%,99.4%,72.3%,2% (active),12.7%,90.3%,24.3%,–
O=S(=O)(Cc1cccc2c(CS(=O)(=O)c3ccc(Cl)cc3)cccc12)c1ccc(Cl)cc1,98%,107%,86.7,72.4%,97.1%,96.4%,84.3%,119%,91.2,83.2%,–,97.3%,109%,92.5%,–,94.3%,107%,102%,83%
CC(=O)c1nn(-c2ccc(C)cc2)cc1C(=O)c1cc2c(ccc3ccccc32)oc1=O,91.2%,90.1%,91.5,100%,77.6%,81.5%,96.8%,93.4%,110,81.2%,–,73%,126%,99.5%,92.1%,94.1%,104%,91.3%,107%
